Data reported in PubChem BioAssay (NCI).
This is part of a sample that, as a whole, favours compounds with a hit. Of some 83,000 tested, about 20% had one in any assay.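 Cell lines were cultured in 96-well plates, exposed to a single compound concentration, and assessed for percent growth 48 hours later.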 Active and inactive are the calls of the source. The calls were made as follows: active = growth percent below 10; inactive = the rest.

Test system: IGROV1 ovarian
Assay: NCI-60 one-dose screen, 48 h (100 = growth as untreated, 0 = no growth, -100 = all killed)
Settings: 10 µM unless noted

Q: For `CC(=O)N1C(=S)NC(=O)C1CC(C)C` (stereo not drawn), which growth is on record?
A: 104% (inactive)

Q: How did the growth turn out when `C#Cc1ccc(C(=O)NCc2ccc(/C=C/C(=O)c3nccn3C)cc2)cc1` was run?
A: 13.1% (inactive)

Q: `Cn1ccnc1C(=O)/C=C/c1ccc(NC(=O)c2ccc(F)cc2)cc1` was tested. Which growth did it give?
A: 34.7% (inactive)

Q: Which growth does the source give for `O=C(O)c1ccc(-n2cc(CNc3cccc(Cl)c3)c(-c3ccc(F)cc3)n2)cc1` here?
A: 102% (inactive)

Q: How did the growth turn out when `CCC1=Cc2cc(OC)ccc2OC12C=Cc1cc(OC)ccc1O2` (stereo not drawn) was run?
A: 30.1% (inactive)

Q: `CCO/C=N/C1=C(C#N)C(c2ccc(OC)cc2)c2sc3c(C)cccc3c2O1` (stereo not drawn) was tested. Which growth did it give?
A: 27.1% (inactive)

Q: How did the growth turn out when `COc1cccc(O)c1/C=C(/C)c1ccc2c(OC)cccc2[o+]1` was run?
A: 97% (inactive)

Q: For `C#CCNC1CCC(c2csc(C#C)n2)=C1C` (stereo not drawn), which growth is on record?
A: -63.6% (active)

Q: `CCO/C=N/C1=C(C#N)C(c2ccc(OC)cc2)c2sc3c(CC)cccc3c2O1` (stereo not drawn) was tested. Which growth did it give?
A: 38.4% (inactive)

Q: How did the growth turn out when `C=CCn1c(SCC(=O)Nc2ccc(C(=O)/C=C/c3ccc(Cl)cc3)cc2)nnc1-c1c[nH]c2ccccc12` was run?
A: 58.1% (inactive)

Q: Which growth does the source give for `N#Cc1cccc(CN2CCC3=C(C2)C(=O)N(Cc2ccc(Cl)cc2)C2=NCCCN23)c1` here?
A: 48.2% (inactive)

Q: With `CCN(CC)c1cn(-c2ccc(S(N)(=O)=O)cc2)nn1` as the molecule, how does the growth read?
A: 113% (inactive)

Q: Which growth does the source give for `CCCCCc1ccc(S(=O)(=O)Nc2cccc(-c3csc(NC(=O)CCCCCN4CCN(C)CC4)n3)c2)cc1` here?
A: 69.6% (inactive)

Q: `CCCCCc1ccc(S(=O)(=O)Nc2cc(-c3csc(NC(=O)CN4CCN(C)CC4)n3)ccc2OC)cc1` was tested. Which growth did it give?
A: 14.2% (inactive)

Q: For `COc1ccccc1NCc1cccn1Cc1ccc(F)cc1`, which growth is on record?
A: 88.8% (inactive)

Q: For `CC(=O)c1cc(C(=O)c2ccc(Br)cc2)n2cc(C)cc(C)c12`, which growth is on record?
A: 85.6% (inactive)

Q: `O=C1Nc2ccccc2/C1=C/c1ccc(COCC2CO2)n1-c1ccc(O)cc1` (stereo not drawn) was tested. Which growth did it give?
A: 104% (inactive)

Q: `C/C(=N\O)[C@H]1C[C@]23CC[C@]4(C)[C@H](CC[C@@H]5[C@@]6(C)CC/C(=N/O)C(C)(C)[C@@H]6CC[C@]54C)[C@H]2[C@H](C)C1(C)OC3` was tested. Which growth did it give?
A: 86.2% (inactive)

Q: `NC(N)=Nc1ccc(Oc2cccc(Oc3ccc(Cl)c(C(F)(F)F)c3)c2)cn1` was tested. Which growth did it give?
A: -81.7% (active)

Q: `COc1ccc([C@@H]2c3[nH]c4ccccc4c3C[C@H]3C(=O)N(C4CCN(CC5CCCCC5)CC4)CC(=O)N23)c(OC)c1` was tested. Which growth did it give?
A: 60% (inactive)

Q: How did the growth turn out when `COc1ccc(C2CC(c3ccc(Nc4nc(NCCO)nc(N5CCOCC5)n4)cc3)=Nc3c(N)nc(N)nc3N2)cc1` (stereo not drawn) was run?
A: 105% (inactive)

Q: For `Cc1ccc2c(c1)Oc1nc(N)c(C#N)c(N)c1C2Sc1ccc(F)cc1` (stereo not drawn), which growth is on record?
A: -91.3% (active)

Q: Which growth does the source give for `O=C(CCn1c[n+](CC(=O)c2ccc(-c3ccccc3)cc2)c2ccccc21)Nc1cccc2cccnc12` here?
A: 10.5% (inactive)

Q: `O=S(=O)(NCCNc1nccc(-n2cnc3ccccc32)n1)c1ccc(Cl)cc1` was tested. Which growth did it give?
A: 98.2% (inactive)

Q: With `O=C1CCCc2nc(Nc3ccc(S(=O)(=O)Nc4ccc([N+](=O)[O-])cc4)cc3)ncc21` as the molecule, how does the growth read?
A: 98% (inactive)

Test system: OVCAR-3 ovarian
Assay: as above
Settings: 10 µM unless noted

Q: How did the growth turn out when `Cc1nn(-c2ccccc2)c2ncnc(N/N=C/c3cccc(O)c3)c12` was run?
A: 41.5% (inactive)

Q: With `C=C1CC[C@@H]2[C@]3(C)COC(c4ccccc4)O[C@@H]3CC[C@@]2(C)[C@@H]1C/C=C1/C(=O)OC[C@H]1O` (stereo partly drawn) as the molecule, how does the growth read?
A: 63.8% (inactive)

Q: For `CN(C)CCNC(=O)c1ccc(-c2nc3ccc4[nH]ncc4c3c3c2CCC3)cc1`, which growth is on record?
A: 2.15% (active)

Q: Which growth does the source give for `Fc1ccc(-c2cc3nc(C(Cl)Cl)nc(-c4ccc(F)cc4)n3n2)cc1` here?
A: -31.7% (active)

Q: `C=C(C=O)[C@@H]1CC[C@]2(C)[C@H](C(=O)C=C3[C@H]4C[C@](C)(C(=O)OC)CC[C@]4(C)CC[C@]32C)[C@@]1(C)CCC#N` was tested. Which growth did it give?
A: -47.2% (active)

Q: How did the growth turn out when `CCc1ccc(SC2c3ccc(N(CC)CC)cc3Oc3nc(N)c(C#N)c(N)c32)cc1` (stereo not drawn) was run?
A: -64.8% (active)

Q: With `CCOC(=O)C1=NNC(c2ccc(Cl)cc2)C1C(=O)N1C(=S)NC(=O)C1CC(C)C` (stereo not drawn) as the molecule, how does the growth read?
A: 113% (inactive)

Q: `C#CCn1cccc1CNc1ccc(OC)cc1` was tested. Which growth did it give?
A: -84.7% (active)

Q: How did the growth turn out when `NC(N)=Nc1ccc(Oc2cccc(NC(N)=Nc3ccc(Br)cc3)c2)cn1` was run?
A: 64.9% (inactive)

Q: For `CC1(C)CC[C@]2(CN)CC[C@]3(C)C(=CC[C@@H]4[C@@]5(C)CCCNC(C)(C)[C@@H]5CC[C@]43C)[C@H]2C1`, which growth is on record?
A: 106% (inactive)

Q: `O=C1C(c2ccccc2)=C(N2CCc3ccccc32)OC1(Cl)Cl` was tested. Which growth did it give?
A: 3.88% (active)

Q: Which growth does the source give for `CC(=O)c1nnn(-c2c(C(=O)n3nc(C)cc3C)sc(=S)n2-c2ccccc2)c1C` here?
A: 115% (inactive)

Q: Which growth does the source give for `COC(=O)C1(C)CCC[C@]2(C)[C@H]3C[C@H]4C(C(C)C)=C[C@]3(CC[C@@H]12)[C@H]1[C@@H]4[C@@H](OC(=O)c2ccco2)CC[C@@H]1OC(=O)c1ccco1` (stereo partly drawn) here?
A: 123% (inactive)

Q: `CC(=O)N1C(=S)NC(=O)C1CC(C)C` (stereo not drawn) was tested. Which growth did it give?
A: 118% (inactive)

Q: With `C#Cc1ccc(C(=O)NCc2ccc(/C=C/C(=O)c3nccn3C)cc2)cc1` as the molecule, how does the growth read?
A: 17.8% (inactive)

Q: For `Cn1ccnc1C(=O)/C=C/c1ccc(NC(=O)c2ccc(F)cc2)cc1`, which growth is on record?
A: 17.9% (inactive)

Q: Which growth does the source give for `O=C(O)c1ccc(-n2cc(CNc3cccc(Cl)c3)c(-c3ccc(F)cc3)n2)cc1` here?
A: 106% (inactive)

Q: `CCC1=Cc2cc(OC)ccc2OC12C=Cc1cc(OC)ccc1O2` (stereo not drawn) was tested. Which growth did it give?
A: 16% (inactive)

Q: How did the growth turn out when `CCO/C=N/C1=C(C#N)C(c2ccc(OC)cc2)c2sc3c(C)cccc3c2O1` (stereo not drawn) was run?
A: 7.72% (active)

Q: How did the growth turn out when `COc1cccc(O)c1/C=C(/C)c1ccc2c(OC)cccc2[o+]1` was run?
A: 116% (inactive)

Q: `C#CCNC1CCC(c2csc(C#C)n2)=C1C` (stereo not drawn) was tested. Which growth did it give?
A: -21.9% (active)

Q: For `CCO/C=N/C1=C(C#N)C(c2ccc(OC)cc2)c2sc3c(CC)cccc3c2O1` (stereo not drawn), which growth is on record?
A: -28.8% (active)

Q: `C=CCn1c(SCC(=O)Nc2ccc(C(=O)/C=C/c3ccc(Cl)cc3)cc2)nnc1-c1c[nH]c2ccccc12` was tested. Which growth did it give?
A: 84% (inactive)

Q: How did the growth turn out when `N#Cc1cccc(CN2CCC3=C(C2)C(=O)N(Cc2ccc(Cl)cc2)C2=NCCCN23)c1` was run?
A: 23.3% (inactive)

Q: With `CCN(CC)c1cn(-c2ccc(S(N)(=O)=O)cc2)nn1` as the molecule, how does the growth read?
A: 110% (inactive)

Q: Which growth does the source give for `CCCCCc1ccc(S(=O)(=O)Nc2cccc(-c3csc(NC(=O)CCCCCN4CCN(C)CC4)n3)c2)cc1` here?
A: 37.1% (inactive)

Q: With `CCCCCc1ccc(S(=O)(=O)Nc2cc(-c3csc(NC(=O)CN4CCN(C)CC4)n3)ccc2OC)cc1` as the molecule, how does the growth read?
A: -19.4% (active)

Q: Which growth does the source give for `COc1ccccc1NCc1cccn1Cc1ccc(F)cc1` here?
A: 112% (inactive)

Q: Which growth does the source give for `CC(=O)c1cc(C(=O)c2ccc(Br)cc2)n2cc(C)cc(C)c12` here?
A: 112% (inactive)

Q: For `O=C1Nc2ccccc2/C1=C/c1ccc(COCC2CO2)n1-c1ccc(O)cc1` (stereo not drawn), which growth is on record?
A: 111% (inactive)

Q: For `C/C(=N\O)[C@H]1C[C@]23CC[C@]4(C)[C@H](CC[C@@H]5[C@@]6(C)CC/C(=N/O)C(C)(C)[C@@H]6CC[C@]54C)[C@H]2[C@H](C)C1(C)OC3`, which growth is on record?
A: 113% (inactive)

Q: For `NC(N)=Nc1ccc(Oc2cccc(Oc3ccc(Cl)c(C(F)(F)F)c3)c2)cn1`, which growth is on record?
A: -95% (active)

Q: `COc1ccc([C@@H]2c3[nH]c4ccccc4c3C[C@H]3C(=O)N(C4CCN(CC5CCCCC5)CC4)CC(=O)N23)c(OC)c1` was tested. Which growth did it give?
A: 74.9% (inactive)

Q: With `COc1ccc(C2CC(c3ccc(Nc4nc(NCCO)nc(N5CCOCC5)n4)cc3)=Nc3c(N)nc(N)nc3N2)cc1` (stereo not drawn) as the molecule, how does the growth read?
A: 101% (inactive)

Q: For `Cc1ccc2c(c1)Oc1nc(N)c(C#N)c(N)c1C2Sc1ccc(F)cc1` (stereo not drawn), which growth is on record?
A: -88.1% (active)

Q: How did the growth turn out when `O=C(CCn1c[n+](CC(=O)c2ccc(-c3ccccc3)cc2)c2ccccc21)Nc1cccc2cccnc12` was run?
A: 28.5% (inactive)

Q: For `O=S(=O)(NCCNc1nccc(-n2cnc3ccccc32)n1)c1ccc(Cl)cc1`, which growth is on record?
A: 106% (inactive)

Q: `O=C1CCCc2nc(Nc3ccc(S(=O)(=O)Nc4ccc([N+](=O)[O-])cc4)cc3)ncc21` was tested. Which growth did it give?
A: 98.9% (inactive)
